Reference: PubChem BioAssay AID504332 (National Center for Advancing Translational Sciences (NCATS), 2011)
Screen size: about 350,000 compounds; about 31,000 (8.9%) were called active. About 15% were inconclusive and are not listed. The list comes from a sample in which actives are over-represented; it also holds similar structures and randomly drawn compounds. Where a call stands in place of a potency, no number is given. A number with no mark means an inactive call. The call rests on the fitted dose curve; in most records, active means well fitted inhibition curve with a large enough effect; inconclusive means small, poorly fitted or top-dose-only effect; inactive means no such curve, though single readings can be large or run the other way.

Target: Histone-lysine N-methyltransferase EHMT2 (Homo sapiens) (UniProt Q96KQ7)
Sequence (Q96KQ7 913-1193 limits assumed): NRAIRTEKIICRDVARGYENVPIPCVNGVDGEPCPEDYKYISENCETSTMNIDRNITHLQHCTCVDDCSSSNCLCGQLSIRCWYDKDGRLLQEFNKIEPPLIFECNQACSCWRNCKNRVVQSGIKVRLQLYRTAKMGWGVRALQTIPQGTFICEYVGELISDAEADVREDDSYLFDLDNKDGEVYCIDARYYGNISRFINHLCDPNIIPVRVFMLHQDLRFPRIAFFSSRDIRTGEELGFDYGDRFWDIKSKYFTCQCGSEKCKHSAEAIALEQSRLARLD
Test: qHTS Assay for Inhibitors of Histone Lysine Methyltransferase G9a; further: nearly all actives have a fitted effect of over 75% in size
Details: G9a H3K9 monomethylation, AlphaScreen, 2 h; series mostly up to 59 µM
Text: Methylated lysines, on the N-terminal tails of histone proteins serve as epigenetic markers to recruit factors that can then modify local chromatin structure to lead to functional consequences. G9a and other members of the SUV39 family of the SET domain-containing superfamily of histone lysine methyltransferases (HMT) have been identified to specifically methylate Lys9 of histone H3 (H3K9). G9a catalyzes the mono- and di-methylation of H3K9 in mammalian euchromatic regions, where the resulting H3K9me2 is indicative of transcriptional repression. […] The inhibition of G9a will result in transcriptional activation and work synergistically with DNA methyltransferase and histone deacetylase inhibitors, to kill cancer cells. This qHTS assay for identification of G9a inhibitors is a chemiluminescence based AlphaScreen (PerkinElmer). Methylation of biotinylated-histone peptide is measured through specific antibody-based detection, in conjunction with streptavidin-coated donor and anti-IgG antibody-coated acceptor beads. The method is particularly well suited for detection of inhibitors acting by the desired histone peptide competitive mechanism and is applicable to testing other HMTs. Although AlphaScreen has significant advantages with its utility in a variety of epigenetic target assays, the primary screening data provided in this deposition should be used with caution due to the prevalence of screening artifacts. An AlphaScreen counterscreen is highly recommended to be run against any putative actives to eliminate non specific artifacts. Alternatively, one can use other AlphaScreen assays in PubChem to filter out promiscuous hits. Quinn et al. A chemiluminescence-based method for identification of histone lysine methyltransferase inhibitors. Mol Biosyst 6(5): 782-8. 2010. PMID: 20567762 [2] Baell,Holloway. New substructure filters for removal of pan assay interference compounds (PAINS) from screening libraries and for their exclusion in bioassays. J Med Chem. 53(7):2719-40. 2010. PMID: 20131845 NIH Molecular Libraries Probe Production Network [MLPCN] NIH Chemical Genomics Center [NCGC] Structural Genomics Consortium (SGC) NIH Grant: 5U54 MH084681-02
To each well of a 1,536w plate, 2ul of HMT enzyme (final 20nM) were added, using a nanoliter dispenser. The G9a- and GLP-inhibitor BIX-01294 (CID: 25150857) are used as an intraplate control, with a 16-point titration in duplicate. A Kalypsys pin-tool transferred 23nl of library compound solution in DMSO to each well. Following a 15 min incubation of enzyme with compounds at room temperature, 1ul mixture of b-H3K9 peptide substrate (final 500nM) and SAM cofactor (final 20uM) were added. Reactions were allowed to proceed at room temperature for 2 hours. Methylated b-H3K9 peptide product was detected with 0.5 ug/mL rabbit polyclonal anti-monomethyl histone H3K9 antibody (Abcam Inc., Cambridge, MA) and 20 ug/mL each streptavidin-coated donor and anti-rabbit IgG acceptor AlphaScreen beads. Antibody and beads were added in a 1ul dispense, for a final volume of 4ul, and plates were incubated, protected from the light, for 10 min at room temperature. Microplates were then read on an EnVision multilabel plate reader using the 1,536 plate HTS AlphaScreen aperture (excitation time 80 ms, measurement time 240 ms).
Potency means the concentration at half of the fitted maximal effect.

| Structure (SMILES) | Potency | activity, negative = inhibition |
| --- | --- | --- |
| CCN(CC(=O)Nc1ccccc1OC)C(=O)CC1CC2CCC1C2 (stereo not given) | inactive |  |
| Cc1cccc(NC(=O)N2CCN(C)c3ncccc32)c1C | inactive |  |
| Nc1nc(SCC(=O)Nc2ccc(Cl)c([N+](=O)[O-])c2)n[nH]1 |  | -3.46% [at 12.7 µM] |
| Cc1ccc(S(=O)(=O)N(CCCN(C)C)Cc2ccc3c(c2)OCO3)cc1 | inactive |  |
| CCOCCCNC(=O)c1ccc2nc(CCc3ccccc3)oc2c1 | inactive |  |
| COc1ccccc1N1CCN(CC(=O)NC(=O)NCc2ccco2)CC1 |  | 6.46% [at 102 µM] |
| Cc1nonc1C1CCCN1C(=O)c1cc(COc2cccc(C(F)(F)F)c2)on1 (stereo not given) |  | 24.4% [at 102 µM] |
| O=C(CSc1ncc(-c2ccccc2)[nH]1)Nc1ccc(F)cc1F | inactive |  |
| CCOc1ccc(NC(=O)CN2CCN(CC(=O)Nc3ccc(OC)cc3)CC2)cc1 | inactive |  |
| Cn1c(N)c(C(=O)COC(=O)COc2ccc(Cl)cc2)c(=O)n(C)c1=O |  | 17.9% [at 12.7 µM] |
| CC1CCN(C(=S)c2cccc([N+](=O)[O-])c2)CC1 | 35.5 µM (active) |  |
| C=CCN(C(=O)Nc1ccc2c(c1)nc(C)n2C)c1ccccc1 |  | 10.6% [at 12.7 µM] |
| Cc1cccc(NC(=O)c2ccc3nc(C(C)C)oc3c2)c1C | inactive |  |
| O=C(CNC(=O)C(c1ccccc1)c1ccccc1)N/N=C\c1ccc2c(c1)OCO2 | inactive |  |
| CCc1noc(C)c1C(=O)N1CCN(S(=O)(=O)c2cccc(C(F)(F)F)c2)CC1 |  | 9.9% [at 12.7 µM] |
| CN(C)CCCn1c(N)c(C#N)c2nc(C#N)c(C#N)nc21 | 25.1 µM (active) |  |
| COc1ccc(-c2csc(-c3c(N)c(C(=O)c4ccc(OC)c(OC)c4)n4ccccc34)n2)cc1 | inactive |  |
| O=C(CN1CCN(S(=O)(=O)c2ccc(F)cc2)CC1)Nc1ccccc1F | inactive |  |
| Cc1cccc(-n2ccnc2SCC(=O)Nc2cc(C(F)(F)F)ccc2Cl)c1 | 14.1 µM (active) |  |
| COc1ccc(CCNC(=O)c2ccc3c(c2)sc2nc(-c4ccc(C)cc4)cn23)cc1OC | inactive |  |
| O=C(O)c1ccc(NC(=O)c2ccc(COc3ccc(Cl)cc3)o2)cc1 |  | 2.31% [at 102 µM] |
| COc1ccccc1CNCc1ccc(C(=O)O)s1 | inactive |  |
| COC(=O)c1ccc(CN2CCCC(C(=O)Nc3cccc(-n4cnnn4)c3)C2)cc1 (stereo not given) |  | 6.29% [at 102 µM] |
| Cc1ccc(C)c(N2CCN(C(=O)CN3C(=O)COc4ccc(S(=O)(=O)N5CCCCCC5)cc43)CC2)c1 | inactive |  |
| Cc1cc(C)c2oc(-c3cccc(NC(=O)c4cccc(F)c4)c3C)nc2c1 | inactive |  |

| Structure (SMILES) | Potency | activity, negative = inhibition |
| --- | --- | --- |
| CCCCCn1c(=O)[nH]c2cc(C(=O)Nc3ccc(F)cc3)ccc2c1=O | inactive |  |
| CC(=O)Nc1ccc(NC(=O)c2ccc3c(c2)C(=O)N(c2ccccc2C)C3=O)cc1 | 39.8 µM (active) |  |
| CC1CCCC(NC(=O)COC(=O)[C@@H]2CC(O)CN2S(=O)(=O)c2ccc3c(c2)OCCO3)C1C (stereo not given in full) | inactive |  |
| O=C1NC(c2ccccc2)Oc2ccccc21 (stereo not given) |  | 23.8% [at 102 µM] |
| COc1ccc(C(=O)O/N=C(\N)Cc2ccc(Cl)cc2Cl)cc1OC | inactive |  |
| CCc1cnc2c(c1SCC(=O)N1CCC(C)CC1)c(=O)n(C)c(=O)n2C | inactive |  |
| CCc1cccc(NC(=O)CN(c2ccc(C)c(C)c2)S(=O)(=O)c2ccsc2C(=O)OC)c1 | inactive |  |
| CCN(CC)c1ccc(NC(=O)Cn2nc3c(cc2=O)CCCC3)c(C)c1 | 11.2 µM (active) |  |
| CCOc1cc(N2CCOCC2)c(OCC)cc1NC(=O)c1ccc(C)s1 | 44.7 µM (active) |  |
| CCOC(=O)C1(Cc2ccccc2C)CCCN(C(=O)CCc2c(C)noc2C)C1 (stereo not given) |  | 65.5% [at 102 µM] |
| Cc1c(C(=O)N2CCOCC2)[nH]c2ccc(OCc3ccccc3)cc12 |  | -37.5% [at 12.7 µM] |
| CCCCCC(=O)Nc1ccc(C(=O)N/N=C/c2ccc([N+](=O)[O-])cc2)cc1 | inactive |  |
| O=C(NCCc1ccc(Cl)cc1)c1ccc2nc(CCc3ccccc3)oc2c1 | inactive |  |
| O=C(C1CC1)N1CCN=C1SCc1ccc(Cl)cc1 | inactive |  |
| COc1ccc(CC(NC(C)=O)C(=O)NC2CCN(C(=O)c3ccc(Cl)cc3)CC2)cc1 (stereo not given) | inactive |  |
| NS(=O)(=O)c1ccc(Nc2nc(-c3ccccc3)cs2)cc1 | 44.7 µM (active) |  |
| COc1ccc(S(=O)(=O)NCC(c2ccc(N(C)C)cc2)N2CCCC2)cc1 (stereo not given) |  | 0.776% [at 12.7 µM] |
| COc1ccc(-c2nc(C)c(CCNC(=O)c3ccc(C(F)(F)F)cc3)s2)cc1OC | inactive |  |
| CCn1cc(CN2CCC(n3nccc3NC(=O)CCCc3ccccc3)CC2)c(C)n1 |  | 20.1% [at 102 µM] |
| O=C(Nc1nc2c(s1)CCCC2)c1ccccc1F | 12.6 µM (active) |  |
| COc1ccccc1C(=O)NC(CCSC)C(=O)N1CCN(C/C=C/c2ccccc2)CC1 (stereo not given) | 56.2 µM (active) |  |
| CCOc1cc(/C=N/NC(=O)CN2CCCCC2)ccc1O | inactive |  |
| COc1ccc(/C=C2\SC(=O)N(CCC(=O)NC3CCS(=O)(=O)C3)C2=O)cc1 (stereo not given) |  | 10.4% [at 102 µM] |
| CC(=O)Nc1ccc(-c2csc(NC(=O)Nc3ccccc3)n2)cc1 | 44.7 µM (active) |  |
| COC(=O)c1ccccc1NS(=O)(=O)c1ccc2c(c1)CCCN2C(C)=O | inactive |  |
